Experimental data: PubChem BioAssay AID1159580 (chemical genetic matrix, 2015)
The whole screen tested about 5,500 compounds, of which about 2,000 (36%) were called active. Roughly 18% stayed inconclusive and do not appear here. No stated cut-off is given here; in the data, active means normalized growth mostly below about 0.91 (no sharp cut-off); inconclusive means no clear call, values can overlap the other calls; inactive means mostly above about 0.92. The list shows a part of the results.

Assay: chemical genetic growth profiling, strain panel (AID 1159580);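 further: tested at 20 µM; growth read once vehicle control cultures reached saturation at 30 °C; 1 = growth at the plate median or of vehicle wells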
Conditions: growth OD

Measured: normalized growth

NC(=O)c1ncn([C@@H]2O[C@H](CO)[C@@H](O)[C@H]2O)n1
inactive: S. cerevisiae deletion strains, locus YJR075W, strain HOC1, stronger effect = lower value 0.989 | S. cerevisiae deletion strains, locus YKL009W, strain mrt4, stronger effect = lower value 0.992 | S. cerevisiae deletion strains, locus YKL068W, stronger effect = lower value 0.981 | S. cerevisiae deletion strains, locus YKL085W, strain MDH1 (second series), stronger effect = lower value 1 | S. cerevisiae deletion strains, locus YKL085W, strain MDH1, stronger effect = lower value 1 | S. cerevisiae deletion strains, locus YKL160W, strain elf1, stronger effect = lower value 0.984 | S. cerevisiae deletion strains, locus YKL190W, strain CNB1, stronger effect = lower value 0.988 | S. cerevisiae deletion strains, locus YKR001C, strain vps1, stronger effect = lower value 0.984 | S. cerevisiae deletion strains, locus YKR026C, strain gcn3, stronger effect = lower value 0.984 | S. cerevisiae deletion strains, locus YKR091W, strain srl3, stronger effect = lower value 0.982 | S. cerevisiae deletion strains, locus YLL001W, strain dnm1, stronger effect = lower value 0.984 | S. cerevisiae deletion strains, locus YLL026W, stronger effect = lower value 0.984 | S. cerevisiae deletion strains, locus YLL041C, strain sdh2, stronger effect = lower value 0.983 | S. cerevisiae deletion strains, locus YLR027C, strain aat2, stronger effect = lower value 0.983 | S. cerevisiae deletion strains, locus YLR039C, strain RIC1, stronger effect = lower value 1.01 | S. cerevisiae deletion strains, locus YLR058C, strain SHM2, stronger effect = lower value 0.999 | S. cerevisiae deletion strains, locus YLR102C, strain apc9, stronger effect = lower value 0.998 | S. cerevisiae deletion strains, locus YLR113W, strain HOG1, stronger effect = lower value 0.977 | S. cerevisiae deletion strains, locus YLR221C, strain rsa3, stronger effect = lower value 0.982 | S. cerevisiae deletion strains, locus YLR258W, strain gsy2, stronger effect = lower value 0.98 | S. cerevisiae deletion strains, locus YLR262C, strain YPT6 (second series), stronger effect = lower value 0.987 | S. cerevisiae deletion strains, locus YLR262C, strain YPT6, stronger effect = lower value 0.977 | S. cerevisiae deletion strains, locus YLR268W, strain sec22, stronger effect = lower value 0.987 | S. cerevisiae deletion strains, locus YLR320W, strain mms22, stronger effect = lower value 0.993 | S. cerevisiae deletion strains, locus YLR330W, strain CHS5, stronger effect = lower value 0.989 | S. cerevisiae deletion strains, locus YLR342W, strain FKS1 (second series), stronger effect = lower value 0.991 | S. cerevisiae deletion strains, locus YLR342W, strain FKS1, stronger effect = lower value 0.985 | S. cerevisiae deletion strains, locus YLR357W, strain rsc2, stronger effect = lower value 0.995 | S. cerevisiae deletion strains, locus YLR370C, strain arc18, stronger effect = lower value 0.984 | S. cerevisiae deletion strains, locus YLR371W, strain rom2, stronger effect = lower value 0.985 | S. cerevisiae deletion strains, locus YLR384C, strain iki3, stronger effect = lower value 0.979 | S. cerevisiae deletion strains, locus YLR418C, strain cdc73, stronger effect = lower value 1.03 | S. cerevisiae deletion strains, locus YML016C, strain PPZ1, stronger effect = lower value 1 | S. cerevisiae deletion strains, locus YML032C, strain rad52, stronger effect = lower value 0.988 | S. cerevisiae deletion strains, locus YML120C, strain ndi1, stronger effect = lower value 0.99 | S. cerevisiae deletion strains, locus YML124C, strain tub3, stronger effect = lower value 0.985 | S. cerevisiae deletion strains, locus YMR058W, strain fet3, stronger effect = lower value 0.998 | S. cerevisiae deletion strains, locus YMR078C, strain ctf18, stronger effect = lower value 0.979 | S. cerevisiae deletion strains, locus YMR125W, strain sto1, stronger effect = lower value 0.991 | S. cerevisiae deletion strains, locus YMR129W, stronger effect = lower value 0.997 | S. cerevisiae deletion strains, locus YMR205C, strain PFK2, stronger effect = lower value 0.996 | S. cerevisiae deletion strains, locus YMR223W, strain ubp8, stronger effect = lower value 0.989 | S. cerevisiae deletion strains, locus YMR231W, strain pep5, stronger effect = lower value 0.974 | S. cerevisiae deletion strains, locus YMR263W, strain SAP30, stronger effect = lower value 0.986 | S. cerevisiae deletion strains, locus YMR307W, strain GAS1, stronger effect = lower value 1 | S. cerevisiae deletion strains, locus YNL067W, strain RPL9B, stronger effect = lower value 1 | S. cerevisiae deletion strains, locus YNL071W, strain lat1, stronger effect = lower value 0.988 | S. cerevisiae deletion strains, locus YNL128W, strain TEP1, stronger effect = lower value 1 | S. cerevisiae deletion strains, locus YNL153C, strain GIM3, stronger effect = lower value 1 | S. cerevisiae deletion strains, locus YNL183C, strain NPR1, stronger effect = lower value 0.933 | S. cerevisiae deletion strains, locus YNL209W, strain ssb2, stronger effect = lower value 1 | S. cerevisiae deletion strains, locus YNL233W, strain BNI4, stronger effect = lower value 1.01 | S. cerevisiae deletion strains, locus YNL248C, strain rpa49, stronger effect = lower value 0.986 | S. cerevisiae deletion strains, locus YNL250W, strain rad50, stronger effect = lower value 0.989 | S. cerevisiae deletion strains, locus YNL271C, strain bni1, stronger effect = lower value 0.994 | S. cerevisiae deletion strains, locus YNL298W, strain CLA4, stronger effect = lower value 0.97 | S. cerevisiae deletion strains, locus YNL307C, strain MCK1, stronger effect = lower value 1 | S. cerevisiae deletion strains, locus YNL322C, strain KRE1 (second series), stronger effect = lower value 0.979 | S. cerevisiae deletion strains, locus YNL322C, strain KRE1, stronger effect = lower value 1 | S. cerevisiae deletion strains, locus YNR049C, strain mso1, stronger effect = lower value 0.986 | S. cerevisiae deletion strains, locus YNR052C, strain pop2, stronger effect = lower value 0.977 | S. cerevisiae deletion strains, locus YOL006C, strain TOP1, stronger effect = lower value 1.05 | S. cerevisiae deletion strains, locus YOL012C, strain htz1 1.07 | S. cerevisiae deletion strains, locus YOL147C, strain pex11, stronger effect = lower value 0.981 | S. cerevisiae deletion strains, locus YOR001W, strain rrp6, stronger effect = lower value 0.982 | S. cerevisiae deletion strains, locus YOR061W, strain CKA2, stronger effect = lower value 0.998 | S. cerevisiae deletion strains, locus YOR069W, strain VPS5, stronger effect = lower value 1 | S. cerevisiae deletion strains, locus YOR070C, strain gyp1, stronger effect = lower value 0.98 | S. cerevisiae deletion strains, locus YOR080W, strain dia2, stronger effect = lower value 0.979 | S. cerevisiae deletion strains, locus YOR083W, strain WHI5, stronger effect = lower value 0.986 | S. cerevisiae deletion strains, locus YOR106W, strain vam3, stronger effect = lower value 0.989 | S. cerevisiae deletion strains, locus YOR136W, strain idh2, stronger effect = lower value 0.984 | S. cerevisiae deletion strains, locus YOR144C, strain elg1, stronger effect = lower value 0.985 | S. cerevisiae deletion strains, locus YOR184W, strain ser1, stronger effect = lower value 0.992 | S. cerevisiae deletion strains, locus YOR231W, strain MKK1, stronger effect = lower value 0.975 | S. cerevisiae deletion strains, locus YOR265W, strain rbl2, stronger effect = lower value 0.972 | S. cerevisiae deletion strains, locus YOR270C, strain vph1, stronger effect = lower value 1.02 | S. cerevisiae deletion strains, locus YOR290C, strain snf2, stronger effect = lower value 0.976 | S. cerevisiae deletion strains, locus YOR316C, strain cot1, stronger effect = lower value 0.99 | S. cerevisiae deletion strains, locus YPL051W, strain arl3, stronger effect = lower value 0.98 | S. cerevisiae deletion strains, locus YPL055C, strain LGE1, stronger effect = lower value 0.951 | S. cerevisiae deletion strains, locus YPL078C, strain atp4, stronger effect = lower value 0.992 | S. cerevisiae deletion strains, locus YPL106C, strain sse1, stronger effect = lower value 0.939 | S. cerevisiae deletion strains, locus YPL240C, strain hsp82, stronger effect = lower value 0.992 | S. cerevisiae deletion strains, locus YPL241C, strain CIN2, stronger effect = lower value 0.985 | S. cerevisiae deletion strains, locus YPL256C, strain CLN2, stronger effect = lower value 0.981 | S. cerevisiae deletion strains, locus YPR119W, strain clb2, stronger effect = lower value 0.985 | S. cerevisiae deletion strains, locus YPR141C, strain kar3, stronger effect = lower value 0.989 | S. cerevisiae deletion strains, locus YPR163C, strain tif3, stronger effect = lower value 0.978 | S. cerevisiae deletion strains, locus YPR167C, strain met16, stronger effect = lower value 0.995 | S. cerevisiae deletion strains, strain wtn01, stronger effect = lower value 0.983 | S. cerevisiae strains, strain wild type, stronger effect = lower value 0.996
